Inconclusive results are not listed. Some compounds were tested as several samples or in several runs, with calls that do not always agree. Activity calls are given as the source filed them. The call rests on the fitted dose curve; in most records, active means well fitted curve in the direction sought with a large enough effect; inconclusive means small, poorly fitted or top-dose-only effect, or another doubt; inactive means no such curve, though single readings can be large; an effect the other way counts as inactive or inconclusive. Non-standard residues stand in square brackets, D forms with d. Residues, ends and D or L forms follow the SMILES beside them. *: point of attachment. Sta = CC(C)C[C@H](N)[C@@H](O)CC(=O)O; Isovaleryl = CC(C)CC(=O)*
How the values were obtained:
[1] = qHTS of pediatric cancer cell lines to identify multiple opportunities for drug repurposing: Primary screen for LAN-5 cells (AID 1347100);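 on activity change, negative = cytotoxic: plate controls were DMSO neutral control for no effect and bortezomib positive control for full effect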
Procedure, shortened: (§1)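 Viability after 48 h compound treatment at 37C, 500-1,000 cells/well, read as ATP luminescence with CellTiter-Glo. Primary screens used 11-point (MIPE, 0.78 nM-46 µM) or 8-point (NPC, 0.59 nM-46 µM) final concentrations; follow-up screens used 11-point dilutions.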

[2] = qHTS of pediatric cancer cell lines to identify multiple opportunities for drug repurposing: Primary screen for BT-12 cells (AID 1347101); further: nearly all actives have a fitted effect of over 25% in size;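 on activity change, negative = cytotoxic: plate controls were DMSO for no effect and bortezomib positive control for full effect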
Procedure, shortened: (§2)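 Cells (500-1,000/well) rested 5 h, then received compounds for 48 h; metabolically active cells were measured by CellTiter-Glo luminescence. Final concentrations spanned up to 46 µM (MIPE, 11-point) or 0.59 nM-46 µM (NPC, 8-point) in primary screens, 11-point in follow-ups.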

[3] = qHTS of pediatric cancer cell lines to identify multiple opportunities for drug repurposing: Primary screen for Rh18 cells (AID 1347102); further: nearly all actives have a fitted effect of over 65% in size; on activity change, negative = cytotoxic: on the % scale 0 is the no-effect control and ±100 the full control effect
Procedure, shortened: as §1

[4] = qHTS of pediatric cancer cell lines to identify multiple opportunities for drug repurposing: Primary screen for OHS-50 cells (AID 1347103); further: nearly all actives have a fitted effect of over 40% in size;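 on activity change, negative = cytotoxic: plate controls were DMSO neutral control for no effect and bortezomib positive control for full effect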
Procedure, shortened: as §2

[5] = qHTS of pediatric cancer cell lines to identify multiple opportunities for drug repurposing: Primary screen for RD cells (AID 1347104); further: nearly all actives have a fitted effect of over 55% in size;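 on activity change, negative = cytotoxic: plate controls were DMSO for no effect and bortezomib for full effect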
Procedure, shortened: (§3)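 Cells plated at 500-1,000/well in growth medium, compounds added after 5 h. MIPE tested at 11 points (from 0.78 nM), NPC at 8 points (from 0.59 nM). CellTiter-Glo luminescence after 48 h; concentration-response curves from primary screen.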

[6] = qHTS of pediatric cancer cell lines to identify multiple opportunities for drug repurposing: Primary screen for MG 63 (6-TG R) cells (AID 1347105); further: nearly all actives have a fitted effect of over 50% in size; on activity change, negative = cytotoxic: on the % scale 0 is the no-effect control and ±100 the full control effect
Procedure, shortened: as §3

[7] = qHTS of pediatric cancer cell lines to identify multiple opportunities for drug repurposing: Primary screen for control Hh wild type fibroblast cells (AID 1347106); further: nearly all actives have a fitted effect of over 55% in size;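 on activity change, negative = cytotoxic: series mostly up to about 46 µM; on the % scale 0 is the no-effect control and ±100 the full control effect; a drop in luminescence marks cytotoxicity and a rise apparent proliferation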
Procedure, shortened: as §1

[8] = qHTS of pediatric cancer cell lines to identify multiple opportunities for drug repurposing: Primary screen for Rh30 cells (AID 1347107); further: nearly all actives have a fitted effect of over 75% in size; on activity change, negative = cytotoxic: series mostly up to about 46 µM; on the % scale 0 is the no-effect control and ±100 the full control effect
Procedure, shortened: as §1

[9] = qHTS of pediatric cancer cell lines to identify multiple opportunities for drug repurposing: Primary screen for Rh41 cells (AID 1347108); further: nearly all actives have a fitted effect of over 70% in size;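 on activity change, negative = cytotoxic: series mostly up to about 46 µM; luminescence drop marks cytotoxic hits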
Procedure, shortened: as §3

[10] = qHTS of pediatric cancer cell lines to identify multiple opportunities for drug repurposing: Confirmatory screen for NB1643 cells (AID 1347109); further: nearly all actives have a fitted effect of over 45% in size;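 on activity change, negative = cytotoxic: plate controls were DMSO for no effect and bortezomib for full effect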
Procedure, shortened: as §1

[11] = qHTS of pediatric cancer cell lines to identify multiple opportunities for drug repurposing: Confirmatory screen for A673 cells (AID 1347110); further: nearly all actives have a fitted effect of over 65% in size
Procedure, shortened: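 A673 cells at 500-1,000 cells/well were dosed 5 h after plating, in dilution series up to 46 uM final; primary runs used 8 or 11 points and confirmatory runs used 11 points. Viability was read by CellTiter-Glo luminescence after 48 h, against DMSO and 2.3 uM bortezomib controls.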

[12] = qHTS of pediatric cancer cell lines to identify multiple opportunities for drug repurposing: Confirmatory screen for SK-N-MC cells (AID 1347111);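 further: cells exposed to compound for 48 h before the readout; nearly all actives have a fitted effect of over 70% in size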;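 on activity change, negative = cytotoxic: plate controls were DMSO for no effect and bortezomib for full effect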
Procedure, shortened: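 SK-N-MC cells at 500-1,000 cells/well in growth media were pre-incubated 5 h, then exposed to compounds at 11-point dilutions for 48 h at 37 degrees C, 5% CO2. Viability was read as CellTiter-Glo luminescence.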

[13] = qHTS of pediatric cancer cell lines to identify multiple opportunities for drug repurposing: Confirmatory screen for BT-12 cells (AID 1347112); further: nearly all actives have a fitted effect of over 55% in size; on activity change, negative = cytotoxic: on the % scale 0 is the no-effect control and ±100 the full control effect
Procedure, shortened: as §1

[14] = qHTS of pediatric cancer cell lines to identify multiple opportunities for drug repurposing: Confirmatory screen for DAOY cells (AID 1347114); further: nearly all actives have a fitted effect of over 65% in size
Procedure, shortened: (§4)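 Viability measured as metabolically active cells via CellTiter-Glo luminescence following 48 hours of compound exposure, 11-point dilutions in confirmatory testing. 500-1,000 cells/well plated 5 hours before dosing; controls were DMSO and 2.3 µM bortezomib.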

[15] = qHTS of pediatric cancer cell lines to identify multiple opportunities for drug repurposing: Confirmatory screen for NB-EBc1 cells (AID 1347115); further: nearly all actives have a fitted effect of over 45% in size
Procedure, shortened: as §1

[16] = qHTS of pediatric cancer cell lines to identify multiple opportunities for drug repurposing: Confirmatory screen for BT-37 cells (AID 1347117); further: nearly all actives have a fitted effect of over 55% in size;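 on activity change, negative = cytotoxic: plate controls were DMSO for no effect and bortezomib for full effect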
Procedure, shortened: as §1

[17] = qHTS of pediatric cancer cell lines to identify multiple opportunities for drug repurposing: Confirmatory screen for TC32 cells (AID 1347118); further: nearly all actives have a fitted effect of over 65% in size
Procedure, shortened: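 qHTS, TC32, 48 h drug treatment, CellTiter-Glo luminescence as a proxy for metabolically active cells; primary top concentration 46 µM (MIPE 11-pt, NPC 8-pt); confirmatory 11-pt.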

[18] = qHTS of pediatric cancer cell lines to identify multiple opportunities for drug repurposing: Confirmatory screen for U-2 OS cells (AID 1347122); further: nearly all actives have a fitted effect of over 65% in size
Procedure, shortened: as §1

[19] = qHTS of pediatric cancer cell lines to identify multiple opportunities for drug repurposing: Confirmatory screen for Rh41 cells (AID 1347123);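 further: 48 h compound exposure; nearly all actives have a fitted effect of over 60% in size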
Procedure, shortened: as §1

[20] = qHTS of pediatric cancer cell lines to identify multiple opportunities for drug repurposing: Confirmatory screen for SJ-GBM2 cells (AID 1347116); further: nearly all actives have a fitted effect of over 60% in size
Procedure, shortened: as §4
Potency means the concentration at half of the fitted maximal effect.

CCN(CCO)CCCC(C)Nc1ccnc2cc(Cl)ccc12 (stereo not given)
active: Potency [1] 3720 nM
inactive: activity change, negative = cytotoxic [1] 22.8% [at 4.84 µM] | Potency [2] | Potency [3] | activity change, negative = cytotoxic [4] -4.93% [at 6.18 µM] | activity change, negative = cytotoxic [5] 5.84% [at 4.84 µM] | activity change, negative = cytotoxic [6] 6.76% [at 4.84 µM] | Potency [7] | Potency [8] | Potency [9] | Potency [10] | Potency [11] | Potency [12] | Potency [13] | Potency [14] | Potency [15] | Potency [16] | Potency [17] | Potency [18] | Potency [19]

CC(=O)Nc1ccc(O)cc1
inactive: Potency [1] | Potency [2] | Potency [3] | Potency [4] | Potency [5] | Potency [6] | Potency [7] | Potency [8] | Potency [9]

CC1=C(C)C(=O)C(C(CCCCCC(=O)O)c2ccccc2)=C(C)C1=O (stereo not given)
inactive: Potency [1] | Potency [2] | Potency [3] | Potency [4] | Potency [5] | Potency [6] | Potency [7] | Potency [8] | Potency [9]

Cc1cc2c(s1)Nc1ccccc1N=C2N1CCN(C)CC1
inactive: Potency [1] | Potency [2] | Potency [3] | Potency [4] | Potency [5] | Potency [6] | Potency [7] | Potency [8] | Potency [9]

COCCCOc1ccnc(CS(=O)c2nc3ccccc3[nH]2)c1C (stereo not given)
inactive: Potency [1] | Potency [2] | Potency [3] | Potency [4] | Potency [5] | Potency [6] | Potency [7] | Potency [8] | Potency [9]

Clc1ccc2c(N3CCN(CCCN4CCN(c5ccnc6cc(Cl)ccc56)CC4)CC3)ccnc2c1
inactive: Potency [1] | Potency [2] | Potency [3] | Potency [4] | Potency [5] | Potency [6] | Potency [7] | Potency [8] | Potency [9]

CCC[C@@H]1C[C@@H](C(=O)N[C@@H]([C@H]2O[C@H](SC)[C@H](O)[C@@H](O)[C@H]2O)[C@@H](C)O)N(C)C1
inactive: Potency [1] | Potency [2] | Potency [3] | Potency [4] | Potency [5] | Potency [6] | Potency [7] | Potency [8] | Potency [9]

NC(=NCc1ccccc1)NC(=O)c1nc(Cl)c(N)nc1N
inactive: Potency [1] | Potency [2] | Potency [3] | Potency [4]
active: Potency [5] 26400 nM

COc1ccc2cc([C@H](C)C(=O)O)ccc2c1
inactive: Potency [1] | Potency [2] | Potency [3] | Potency [4] | Potency [5] | Potency [6] | Potency [7] | Potency [8] | Potency [9]

O=C(O)c1cc(=O)c2c(OCC(O)COc3cccc4oc(C(=O)O)cc(=O)c34)cccc2o1
inactive: Potency [1] | Potency [2] | Potency [3] | Potency [4] | Potency [5] | Potency [6] | Potency [7] | Potency [8] | Potency [9]

Cc1cc(O)c2c(c1)C(=O)c1cc(O)cc(O)c1C2=O
inactive: Potency [1] | Potency [2] | Potency [3] | Potency [4] | Potency [5] | Potency [6] | Potency [7]

NNc1nncc2ccccc12
inactive: Potency [1] | Potency [2] | Potency [3] | Potency [4] | Potency [5] | Potency [6] | Potency [7] | Potency [8] | Potency [9]

CCC(C)(Oc1ccc(C2(c3ccc(OC(C)(CC)C(=O)O)cc3)CCCCC2)cc1)C(=O)O (stereo not given)
inactive: Potency [1] | Potency [2] | Potency [3] | Potency [4] | Potency [5] | Potency [6] | Potency [7] | Potency [8] | Potency [9]

CC(C)CC(=O)N[C@H](C(=O)N[C@H](C(=O)N[C@@H](CC(C)C)[C@@H](O)CC(=O)N[C@@H](C)C(=O)N[C@@H](CC(C)C)[C@@H](O)CC(=O)O)C(C)C)C(C)C (Isovaleryl-VV[Sta]A[Sta]-OH)
inactive: Potency [1] | Potency [2] | Potency [3] | Potency [4] | Potency [5] | Potency [6] | Potency [7] | Potency [8] | Potency [9] | Potency [14] | Potency [15]
active: Potency [10] 16500 nM | Potency [11] 1470 nM | Potency [12] 5220 nM | Potency [17] 5850 nM

CC(C)(S)[C@@H](N)C(=O)O
inactive: Potency [1] | Potency [2] | Potency [3] | Potency [4] | Potency [5] | Potency [6] | Potency [7] | Potency [8] | Potency [9]

CCC1=C(C)CN(C(=O)NCCc2ccc(S(=O)(=O)NC(=O)NC3CCC(C)CC3)cc2)C1=O (stereo not given)
inactive: Potency [1] | Potency [2] | Potency [3] | Potency [4] | Potency [5] | Potency [6] | Potency [7] | Potency [8] | Potency [9]

CN1C(C(=O)Nc2ccccn2)=C(O)c2sccc2S1(=O)=O
inactive: Potency [1] | Potency [2] | Potency [3] | Potency [4] | Potency [5] | Potency [6] | Potency [7] | Potency [8] | Potency [9]

CC(C)C[C@H](NC(=O)[C@H](Cc1ccccc1)NC(=O)c1cnccn1)B(O)O
active: Potency [1] 16.6 nM | Potency [2] 43.2 nM | Potency [3] 29.6 nM | Potency [4] 87.1 nM | Potency [5] 53.1 nM | Potency [6] 23.5 nM | Potency [7] 74.3 nM | Potency [8] 93.5 nM | Potency [9] 29.6 nM | Potency [10] 36.9 nM | Potency [11] 46.5 nM | Potency [12] 13.1 nM | Potency [13] 46.5 nM | Potency [14] 13.1 nM | Potency [15] 46.5 nM | Potency [20] 32.9 nM | Potency [16] 46.5 nM | Potency [17] 41.4 nM | Potency [18] 58.5 nM | Potency [19] 16.5 nM

N=C(N)c1ccc2cc(OC(=O)c3ccc(N=C(N)N)cc3)ccc2c1
inactive: Potency [1] | Potency [3] | Potency [4] | Potency [5] | Potency [6] | Potency [7] | Potency [8] | Potency [9]

COc1c(O)cc2c(c1O)[C@@H]1O[C@H](CO)[C@@H](O)[C@H](O)[C@H]1OC2=O
inactive: Potency [1] | Potency [3] | Potency [4] | Potency [5] | Potency [6] | Potency [7] | Potency [8] | Potency [9]

From PubChem BioAssay (NCATS)
